Source: PubChem BioAssay
In the library only some 21% were active in any assay of this set; here they are far more common.
D3 antag – D3 dopamine receptor (human) antagonism; AID 652054; max response, negative = inhibition, %; P35462; 360,000 tested, 2.5% active; D3R cells, DiscoveRx beta-arrestin luminescence, antagonist mode; active compounds read low; in the data active = max response below about -50%; inconclusive = no clear call, values can overlap the other calls; also: % is scaled to controls: 0 for no effect and ±100 for the full control effect
Target sequence (P35462 whole entry, looked up): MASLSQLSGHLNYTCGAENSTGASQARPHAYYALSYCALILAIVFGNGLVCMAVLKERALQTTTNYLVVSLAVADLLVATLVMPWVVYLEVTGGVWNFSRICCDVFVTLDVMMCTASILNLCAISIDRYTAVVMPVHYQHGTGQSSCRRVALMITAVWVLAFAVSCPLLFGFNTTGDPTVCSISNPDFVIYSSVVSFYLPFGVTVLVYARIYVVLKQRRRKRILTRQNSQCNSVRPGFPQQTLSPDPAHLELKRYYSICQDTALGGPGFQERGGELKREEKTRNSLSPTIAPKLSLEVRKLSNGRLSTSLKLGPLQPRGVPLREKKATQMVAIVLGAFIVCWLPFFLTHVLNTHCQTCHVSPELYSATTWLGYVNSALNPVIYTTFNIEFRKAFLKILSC
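Cells plated overnight at 1500 cells/well, then exposed to library compounds with dopamine controls for 90 minutes at 37 degrees C. DiscoveRx reagent added for 30–60 minutes at room temperature; luminescence read, quantitative HTS format.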
TDP1 cell noCPT – qHTS for Inhibitors of human tyrosyl-DNA phosphodiesterase 1 (TDP1): qHTS in cells in absence of CPT. DT40 Tdp1-/- hTDP1 cells, no CPT, ATP luminescence, 48 h. AID 686978, 2013. Potency, µM (titrated, usually from 46.2 µM), for inactives: at the highest dose activity change, negative = growth inhibition, most hits filed as inhibitors. 420,000 tested, 15% active; also: potency is read from the fitted curve at half-maximal effect; % is scaled to controls: 0 for no effect and ±100 for the full control effect; nearly all actives have a fitted effect of over 55% in size
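DT40 Tdp1-/-;hTDP1 cells, no CPT (DMSO vehicle only), 400 cells/well; compounds pin-transferred; ≥48 hr, 37 °C; CellTiter-Glo 30 min RT dark, luminescence read.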
IL1B secr inh – blocks inflammasome-driven IL-1 beta release. THP-1 LPS/ATP IL-1B secretion, AlphaLISA, 16 h; active compounds read low. activity change, % at 57.5 µM. 360,000 tested, 4.7% active. AID 743279; in the data active = activity change below about -50%; inconclusive = mostly about -30% to -49%; also: % is scaled to controls: 0 for no effect and ±100 for the full control effect
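THP-1 cells pretreated 1 hr with compounds (up to 57.5 uM final), then stimulated with LPS (250 ng/mL final) plus ATP (1.25 mM final); secreted IL-1B measured by AlphaLISA after 16 hr, decreased signal indicating inhibition.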
ClpP mod – qHTS Assay for Activators of ClpP. 340,000 tested, 1.9% active. purified B. subtilis ClpP, FRET peptide cleavage, 20 min. ATP-dependent Clp protease proteolytic subunit (Bacillus subtilis (strain 168)), P80244. Potency, µM (doses to about 57.5 µM), for the others: top-dose activity change, negative = active. AID 651965, 2013; active = well fitted falling curve with a large enough effect; inconclusive = small, poorly fitted or top-dose-only effect; inactive = no such curve, though single readings can be large or run the other way; also: potency is read from the fitted curve at half-maximal effect; the source files actives as falling curves though it sought activators and does not explain the sign; nearly all actives have a fitted effect of over 65% in size
Target sequence (P80244 whole entry, looked up): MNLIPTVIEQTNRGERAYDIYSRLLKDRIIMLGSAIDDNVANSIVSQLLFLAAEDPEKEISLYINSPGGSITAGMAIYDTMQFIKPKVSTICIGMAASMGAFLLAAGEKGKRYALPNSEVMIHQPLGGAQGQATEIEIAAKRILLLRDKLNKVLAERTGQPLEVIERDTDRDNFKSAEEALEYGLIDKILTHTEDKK
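Purified B. subtilis ClpP, 10 microg/mL final in Tris/HCl pH8 with KCl, BSA, glycerol and Tween-20, cleaved an Abz/nitrotyrosine-quenched decapeptide. Fluorescence (ex 320, em 430) was read at 0 and 20 min at room temperature. Delta was normalized to 5.8 microM ADEP and DMSO/no-enzyme controls.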
DT40 TDP1 CPT – DT40-hTDP1 cell growth loss with CPT | chicken DT40 Tdp1-/-;hTDP1 cells + 20 nM CPT, ATP luminescence, 48 h | Potency, µM (series often up to 46.2 µM), inactives show at the highest dose activity change, negative = growth inhibition, most hits filed as inhibitors | 420,000 tested, 12% active; also: potency is read from the fitted curve at half-maximal effect; % is scaled to controls: 0 for no effect and ±100 for the full control effect; nearly all actives have a fitted effect of over 55% in size
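Chicken DT40 Tdp1-/- cells stably complemented with human TDP1 were seeded at 400 cells/well in medium containing 20 nM camptothecin, exposed to pin-transferred compounds, and grown at 37 °C for at least 48 hr. Viability was read as ATP luminescence.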
D3 ag – agonists of human D3 dopamine receptor; max activation, %; P35462; 410,000 tested, 0.58% active; D3R DiscoveRx beta-arrestin cells, luminescence, 90 min; AID 652048; in the data active = max activation above about 30%; also: 0% is about no effect
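Agonist-mode cell screen: cells plated at 1500/well and incubated overnight at 37 °C, then exposed to library compounds for 90 min at 37 °C. Detection reagent was added for 30–60 min at room temperature, and luminescence was read.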
* marks the source's active call; other numbers are inactive results; ? = inconclusive; / = not tested or not shown; ! = repeats disagree; [ ] = remark or other dose. Unless noted, calls follow the shape of the dose curve; as a rule, active = well fitted inhibition curve with a large enough effect; inconclusive = small, poorly fitted or top-dose-only effect; inactive = flat fitted curve, though single readings scatter.

SMILES | D3 antag | TDP1 cell noCPT | IL1B secr inh | ClpP mod | DT40 TDP1 CPT | D3 ag
CCOC(=O)c1c(S(=O)(=O)N2CCCC(C(=O)N3CCN(c4cccc(C)c4C)CC3)C2)c(C)n(C)c1C (configuration not stated) | / | 9.2µM* | / | 1% | 7.3µM* | -8
COc1ccc2c(c1)OC[C@H]1[C@H]2N2C(=O)CN(Cc3ccc(F)cc3)C(=O)[C@@]2(C)[C@H]1c1ccccc1 | -5 | ? | -23 | -1% | ? | -17
O=C(CCOc1ccccc1)Nc1ccc([N+](=O)[O-])cc1 | -14 | ? | ? | / | -23% | -13
COc1ccc(NC(=O)CN(C)C(=O)/C=C/c2cn(-c3ccccc3)nc2-c2cccs2)cc1 | -4 | 18µM* | 3 | ? | ? | 1
CC(=O)Nc1cccc(C(=O)OCC(=O)NNC(=O)c2cccs2)c1 | 6 | -23% | 11 | -5% | -4% | -4
COc1ccccc1C(=O)Nc1ccc(OCc2cc(=O)n3ccsc3n2)cc1 | / | -16% | / | 1% | -22% | 20
CCc1ccccc1Nc1nn2c(=O)c3ccc(C(=O)NC4CCC(C)CC4)cc3nc2s1 (configuration not stated) | / | 16µM* | / | -18% | ? | -2
Cc1nnc2c(N(C)S(=O)(=O)c3ccccc3)nc3ccccc3n12 | 8 | 0% | 24 | -5% | -10% | -3
O=C(Nc1ccc(Cl)c(S(=O)(=O)N2CCOCC2)c1)c1cc(-c2ccccn2)nc2ccccc12 | 103 | 23µM* | ? | / | ? | -2
Cc1ccccc1OC1(C)CCN(Cc2ccc(-c3ccccn3)cc2)C1 (configuration not stated) | -75* | ? | 5 | 0% | ? | -9
CNC(=S)NC1CC2CCCC(C1)N2Cc1ccco1 (configuration not stated) | -10 | 4% | -1 | -1% | 10% | -30
CN(C)CCCOc1cccc(Oc2ccccc2)c1 | ? | ? | -2 | 1% | ? | -10
Cc1ccc(NC(=O)c2sccc2C)nc1 | 2 | -11% | 0 | 0% | ? | 5
Cc1ccc(C(=O)Nc2nc(=O)n(C(=O)C3CC3)s2)cc1 | -12 | 16µM* | ? | -1% | 21µM* | -4
O=C(Cc1cccc2ccccc12)N/N=C/c1ccc(Sc2nc3ccccc3s2)o1 | -11 | ? | 55 | -3% | 16µM* | -4
COc1ccccc1CNCCSc1nnnn1C | / | -14% | / | -1% | 3% | -10
Cc1ccc(C)c(NC(=O)CCc2c(C)nn(-c3ccc(N4CCCC4)nn3)c2C)c1 | / | ? | / | -2% | ? | 7
CC1(C)CC(=O)C2=C(C1)OC(N)=C(C#N)C21C(=O)N2CCCc3cccc1c32 (configuration not stated) | -19 | -10% | -7 | -1% | -11% | 3
COc1ccc(CNS(=O)(=O)c2cc(Br)cc3c2N(C(C)=O)C(C)C3)cc1 (configuration not stated) | -89* | ? | -3 | 0% | ? | 0
COc1cc(C2C(C(C)=O)=C(O)C(=O)N2CCc2c[nH]c3ccccc23)ccc1O (configuration not stated) | -56* | -3% | 41 | -2% | -8% | 0
CN1CCN(c2nnc(-c3ccccc3)c(-c3ccccc3)n2)CC1 | -28 | -26% | / | / | 0% | -27
Cn1c(=O)cc(OCCCC(=O)NCc2ccccn2)c2ccccc21 | 8 | 0% | 12 | -9% | -13% | 3
CCOC(=O)c1cc(S(=O)(=O)N2CCN(c3cc(Cl)ccc3C)CC2)[nH]n1 | / | ? | / | -12% | 12µM* | -21
Oc1ccc(C[C@H]2CNC(=S)N2CC2CCCN2C[C@H](Cc2ccccc2)N2C[C@H](Cc3ccc(O)cc3)N(CCc3ccccc3)C2=S)cc1 (some centres not stated) | -17 | 23µM* | ? | -4% | 23µM* | 4
O=C1NC[C@H](Cc2ccccc2)N(C[C@H]2CCCN2C[C@H](Cc2ccccc2)N2C[C@H](Cc3ccccc3)N(CC3CCCCCC3)C(=O)C2=O)C1=O | -23 | 16µM* | -69* | -2% | ? | -33
SMILES | D3 antag | TDP1 cell noCPT | IL1B secr inh | ClpP mod | DT40 TDP1 CPT | D3 ag
CCc1ccccc1-n1c(C)nc2cc(C(=O)NCCc3ccc(Cl)cc3)ccc21 | / | ? | / | -4% | ? | -24
CCCC(=O)n1nc(-c2cccnc2)nc1NCc1ccc(OC)cc1 | 2 | -16% | -9 | -9% | 16% | 57*!
COCCn1c(=NC(=O)CSCC(=O)NC2CCCCC2)sc2cc(OC)ccc21 | 2 | 21µM* | -21 | ? | 23µM* | 5
CSc1ccc(CN2CCC(CO)(CCOc3ccccc3)CC2)cc1 | -14 | ? | ? | 1% | ? | -18
COc1ccc(S(=O)(=O)NC2CC(=O)N(c3ccc(C)c(C)c3)C2)cc1C (configuration not stated) | -7 | ? | -8 | -2% | ? | -8
CN(Cc1ccccc1)C(=O)c1ccc(NC(=O)c2ccccc2)cc1 | -5 | 9% | -13 | -1% | -1% | 3
O=C(Cn1c(SCCOc2ccccc2Cl)nc2ccccc21)N1CCCCC1 | / | ? | / | 0% | ? | 3
CC(=O)C1=CCC(c2ccc(Cl)cc2)N(S(=O)(=O)c2ccccc2)C1 (configuration not stated) | 0 | 18µM* | -12 | -2% | 21µM* | -9
CC(C)c1cccc(C(C)C)c1NC(=S)Nc1cccc(Cl)c1 | -12 | 21µM* | / | / | ? | -9
Fc1ccccc1COc1ccc(Br)cc1CNCc1cccnc1 | ? | ? | 5 | / | ? | -10
Cc1nn(C(C)(C)C)c(OC(=O)c2ccc(Br)o2)c1Sc1ccccc1 | -10 | -15% | 15 | -1% | ? | 6
CCn1cc2nc(SCc3cccc(C(F)(F)F)c3)n(CCc3ccccc3)c(=O)c2n1 | / | 13µM* | / | -1% | 23µM* | 0
CC12CCC(=O)C=C1CCC1C2CCC2(C)C(c3csc(N)n3)CCC12 (configuration not stated) | 16 | 5.8µM* | -82* | -1% | 5.8µM* | 3
COc1cccc(NC(=O)c2cccc(C(=O)Nc3cccc(OC)c3)n2)c1 | 24 | -16% | 0 | 274% | 5% | 12
C/C(=N\NC(=O)C1CC1)c1ccc(C)cc1C | 7 | -17% | -6 | 1% | -5% | -9
COc1ccccc1OCc1ccc(C(=O)N2CCN(C(=O)c3ccco3)CC2)cc1 | -2 | -26% | 1 | -3% | -5% | 0
COc1cccc(NC(=O)C2CCN(C(=O)N3CC(C)Oc4ccccc43)CC2)c1 (configuration not stated) | / | ? | / | -2% | ? | 7
O=C(NCCCN1CCN(c2ccccc2F)CC1)c1nnc(Cc2ccc(Cl)cc2Cl)o1 | / | 15µM* | / | -1% | 21µM* | 11
